From PubChem BioAssay (Tox21)
Where “and” joins values, the source holds several entries; their conditions need not be identical. Equal values may be shown once. Values without a mark were called inactive. Records with an inconclusive call do not appear. A call without a number means that no potency is given here. Calls of active or inactive are those of the source. Unless noted, calls come from the whole dose curve; as a rule, active = well fitted curve in the direction sought with a large enough effect in the repeat runs; inconclusive = weak or mixed curves; inactive = no such curve, though single readings can be large; an effect the other way counts as inactive or inconclusive.

Assays:
[1] = A CellTox Green Cytotoxicity Assay to monitor cytotoxicity in HEK293 cells - 0 hour (AID 1224869); note: nearly all actives have a fitted effect of over 50% in size
How it was run: (§1)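 Tox21 screen in HEK293: membrane-impermeant cyanine dye fluoresces on binding dead-cell DNA; compound pinned 5 h post-seeding, plates held at 37 C, signal read repeatedly through 40 h.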

[2] = A CellTox Green Cytotoxicity Assay to monitor cytotoxicity in HEK293 cells - 40 hour (AID 1224871); note: nearly all actives have a fitted effect of over 45% in size; note: potency is the fitted concentration of half-maximal effect
How it was run: as §1

[3] = qHTS RealTime-Glo MT Cell Viability Assay in HepG2 cells - 8 hour (AID 1224873); note: nearly all actives have a fitted effect of over 55% in size; note: potency is the fitted concentration of half-maximal effect
How it was run: (§2)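 Real-time viability: cells seeded at 600 per well together with NanoLuc and cell-permeant prosubstrate, compounds added after 5 h incubation. Luminescence tracked at 0, 8, 16, 24, 32 and 40 h of exposure.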

[4] = qHTS RealTime-Glo MT Cell Viability Assay in HEK293 cells - 40 hour (AID 1224874); conditions: RealTime-Glo luminescence; max response: stronger effect = lower value; note: nearly all actives have a fitted effect of over 50% in size; note: potency is the fitted concentration of half-maximal effect
How it was run: (§3)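 HEK293 + NanoLuc + prosubstrate, 600 cells/well; 5 h, 37 C/5% CO2; compound 23 nL in DMSO by pintool; 37 C; luminescence read at 0, 8, 16, 24, 32 and 40 h time points.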

[5] = A CellTox Green Cytotoxicity Assay to monitor cytotoxicity in HEK293 cells - 24 hour (AID 1224875); note: nearly all actives have a fitted effect of over 45% in size; note: potency is the fitted concentration of half-maximal effect
How it was run: as §1

[6] = A CellTox Green Cytotoxicity Assay to monitor cytotoxicity in HepG2 cells - 16 hour (AID 1224876); note: nearly all actives have a fitted effect of over 45% in size; note: potency is the fitted concentration of half-maximal effect
How it was run: (§4)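 Measurements at 0, 8, 16, 24, 32 and 40 h of treatment captured CellTox Green fluorescence in HepG2 cells that had been co-plated with reagent and preincubated 5 h at 37 C/5% CO2.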

[7] = qHTS RealTime-Glo MT Cell Viability Assay in HepG2 cells - 32 hour (AID 1224877); note: nearly all actives have a fitted effect of over 55% in size; note: potency is the fitted concentration of half-maximal effect
How it was run: (§5)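 Luminescence read-out: viable HepG2 cells reduce a prosubstrate to a NanoLuc substrate, giving a signal proportional to live cell number. Reads taken at 0, 8, 16, 24, 32 and 40 h of compound exposure at 37 C.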

[8] = A CellTox Green Cytotoxicity Assay to monitor cytotoxicity in HepG2 cells - 24 hour (AID 1224878); note: nearly all actives have a fitted effect of over 45% in size; note: potency is the fitted concentration of half-maximal effect
How it was run: as §4

[9] = A CellTox Green Cytotoxicity Assay to monitor cytotoxicity in HepG2 cells - 40 hour (AID 1224879); note: nearly all actives have a fitted effect of over 40% in size; note: potency is the fitted concentration of half-maximal effect
How it was run: as §4

[10] = qHTS RealTime-Glo MT Cell Viability Assay in HEK293 cells - 0 hour (AID 1224880)
How it was run: as §3

[11] = A CellTox Green Cytotoxicity Assay to monitor cytotoxicity in HEK293 cells - 32 hour (AID 1224881); note: nearly all actives have a fitted effect of over 40% in size; note: potency is the fitted concentration of half-maximal effect
How it was run: as §1

[12] = qHTS assay to identify small molecule antagonists of the estrogen related receptor (ERR) signaling pathway from Tox21 library (AID 1224848); note: nearly all actives have a fitted effect of over 50% in size; note: potency is the fitted concentration of half-maximal effect
How it was run: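 ERR cell line, 2,000 cells/well. 6 h settle, then compound (DMSO) added; 18 h at 37 C; ONE-Glo luminescence after 30 min RT.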

[13] = qHTS assay to identify small molecule agonists of the estrogen related receptor (ERR) signaling pathway from Tox21 library (AID 1224849; calls by dose curve; note: nearly all actives have a fitted effect of over 15% in size); conditions: ERR reporter cell line, ONE-Glo luciferase, 18 h; at 92.4 µM (top of the series) unless noted
How it was run: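 Tox21 compounds tested for ERR agonism in an NTP reporter cell line: 18 h treatment at 37 C, then ONE-Glo luminescence.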

[14] = qHTS RealTime-Glo MT Cell Viability Assay in HepG2 cells - 24 hour (AID 1224867); note: nearly all actives have a fitted effect of over 50% in size; note: potency is the fitted concentration of half-maximal effect
How it was run: as §5

[15] = qHTS RealTime-Glo MT Cell Viability Assay in HEK293 cells - 32 hour (AID 1224868); note: nearly all actives have a fitted effect of over 50% in size; note: potency is the fitted concentration of half-maximal effect
How it was run: (§6)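 Nonlytic real-time viability readout: viable cells convert prosubstrate to NanoLuc substrate, giving luminescence proportional to live cell number. HEK293, 600 cells/well, compound added after 5 h, continuous culture at 37 C.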

[16] = qHTS RealTime-Glo MT Cell Viability Assay in HEK293 cells - 16 hour (AID 1224872); note: nearly all actives have a fitted effect of over 50% in size; note: potency is the fitted concentration of half-maximal effect
How it was run: as §6

[17] = qHTS assay to identify small molecule agonists of H2AX - cell viability counter screen (AID 1224847; calls by dose curve; note: nearly all actives have a fitted effect of over 30% in size; note: potency is the fitted concentration of half-maximal effect)
How it was run: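 CHO-K1 cells plated overnight at 37C, then exposed 3 h at 37C to compounds at 15 concentrations (0.76% DMSO final). Viability by CellTiter-Glo luminescence after 30 min at room temperature.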

[18] = qHTS RealTime-Glo MT Cell Viability Assay in HepG2 cells - 40 hour (AID 1224870); note: nearly all actives have a fitted effect of over 50% in size; note: potency is the fitted concentration of half-maximal effect
How it was run: as §2

SMILES	Potency [1]	Potency [2]	Potency [3]	Potency [4]	Potency [5]	Potency [6]	Potency [7]	Potency [8]	Potency [9]	Potency [10]	Potency [11]	Potency [12]	activity change, positive = activation [13] [%]	Potency [14]	Potency [15]	Potency [16]	Potency [17]	Potency [18]	max response [4] [%]
c1ccc2c(c1)OCC(C1=NCCN1)O2 (centres undefined)	inactive	23.9 µM (active)	inactive	19 µM (active)	inactive	inactive	inactive	inactive	inactive	inactive	19 µM (active)	–	–	–	–	–	–	–	–
Nc1ccc(Cc2ccc(N)c(Cl)c2)cc1Cl	inactive	inactive	–	23.7 µM (active)	inactive	inactive	–	inactive	inactive	inactive	inactive	26.4 µM (active)	-35.2	inactive	26.6 µM (active)	29.9 µM (active)	–	–	–
CC(=O)[O-].CC(=O)[O-].[Hg+2]	inactive	5.49 µM (active)	2.45 µM (active)	1.55 µM (active)	21.9 µM (active)	2.75 µM (active)	2.19 µM (active)	2.19 µM (active)	1.55 µM (active)	–	7.76 µM (active)	–	–	2.19 µM (active)	–	–	6.35 µM (active)	2.45 µM (active)	–
O=[N+]([O-])c1c2ccccc2cc2ccccc12	inactive	–	inactive	–	5.43 µM (active)	1.08 µM (active)	inactive	–	60.9 µM (active)	inactive	5.43 µM (active)	inactive	–	inactive	inactive	inactive	–	inactive	1.8
Clc1ccc(CSC(Cn2ccnc2)c2ccc(Cl)cc2Cl)cc1 (centres undefined)	inactive	inactive	–	–	inactive	inactive	–	inactive	inactive	inactive	inactive	–	–	–	–	–	49.2 µM (active)	–	–
O=C(Nc1ccc2[nH]ccc2c1)c1cc2cc(F)ccc2n1Cc1cccc(F)c1	inactive	inactive	–	–	inactive	inactive	–	inactive	inactive	inactive	inactive	6.11 µM (active)	-52.2	–	inactive	inactive	–	–	–
ClC1=C(Cl)C2(Cl)C3C(Cl)C=CC3C1(Cl)C2(Cl)Cl (centres undefined)	inactive	55.2 µM (active) and 49 µM (active)	–	49.2 µM (active) and 49 µM (active)	49.2 µM (active) and 49 µM (active)	–	–	–	–	inactive	55.2 µM (active) and 49 µM (active)	–	–	–	49.2 µM (active) and 49 µM (active)	43.8 µM (active) and 43.6 µM (active)	113 µM (active)	inactive	–
CC(C)(C)C(O)C(Oc1ccc(-c2ccccc2)cc1)n1cncn1 (centres undefined)	inactive	inactive	inactive	21.9 µM (active)	inactive	inactive	inactive	–	–	inactive	inactive	27.3 µM (active)	-60.3	inactive	24.5 µM (active)	49 µM (active)	–	inactive	–
S=C=Nc1cccc2ccccc12	inactive	inactive	inactive	–	–	inactive	inactive	inactive	inactive	inactive	inactive	–	-54.3	inactive	inactive	inactive	–	inactive	2.28
OC(c1ccc(Cl)cc1)(c1ccc(Cl)cc1)C(Cl)(Cl)Cl	inactive	49 µM (active)	inactive	–	inactive	inactive	inactive	inactive	inactive	inactive	–	inactive	–	inactive	–	–	–	inactive	–
[Cl][Sb]([Cl])[Cl]	inactive	24.5 µM (active)	inactive	–	–	inactive	inactive	inactive	–	inactive	inactive	–	–	inactive	–	inactive	inactive	inactive	–
c1ccc2c(c1)[nH]c1cnccc12	inactive	inactive	inactive	–	inactive	inactive	–	inactive	inactive	inactive	inactive	–	–	inactive	inactive	inactive	inactive	inactive	–
CC(C)(O)c1cnn2c(-c3ccc(F)c(-c4c(F)cccc4C#N)c3)cnc2n1	inactive	–	inactive	–	inactive	inactive	inactive	inactive	inactive	–	–	27.3 µM (active)	-53.4	inactive	5.49 µM (active)	5.49 µM (active)	–	inactive	–
